Results reported in PubChem BioAssay (NCATS).
Inconclusive results are not listed. Activity calls are given as the source filed them. Calls follow the shape of the dose curve; as a rule, active = well fitted curve in the direction sought with a large enough effect; inconclusive = small, poorly fitted or top-dose-only effect, or another doubt; inactive = no such curve, though single readings can be large; an effect the other way counts as inactive or inconclusive.

Tests used:
[1] = molecular target: Rap guanine nucleotide exchange factor 3 (Homo sapiens) (UniProt O95398); assay: Confirmatory qHTS for agonist of cAMP-regulated guanine nucleotide exchange factor 3 (EPAC1) (AID 1645881);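 also: EPAC1 catalysed release of BODIPY-GDP from Rap1B seen as fluorescence loss; 100% = effect of cAMP agonist control; nearly all actives have a fitted effect of over 75% in size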
[2] = molecular target: Rap guanine nucleotide exchange factor 4 (Homo sapiens) (UniProt Q8WZA2); assay: Confirmatory qHTS for agonist of cAMP-regulated guanine nucleotide exchange factor 4 (EPAC2) (AID 1645884);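 also: nucleotide exchange releases bodipy-GDP from Rap1 and this lowers its fluorescence; % is scaled to controls: 0 for no effect and ±100 for the full control effect; nearly all actives have a fitted effect of over 65% in size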
[3] = molecular target: Rap guanine nucleotide exchange factor 3 (Homo sapiens) (UniProt O95398); assay: Counterscreen qHTS for antagonist of cAMP-regulated guanine nucleotide exchange factor 3 (EPAC1) (AID 1645888);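 also: fluorescence loss as bound BODIPY-GDP is released from Rap1B; % of control where 0% means no effect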
Procedure, shortened: (§1)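 Rap1B–BODIPY-GDP (250 nM) with 50 uM GDP; compounds pin-transferred to 9.74 nM–152 uM final (activator) or from 7.32 nM upwards (inhibitor). Fluorescence Ex/Em 480/540 nm read at 5 and 30 min, then after adding cAMP or buffer, at room temperature.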

[4] = molecular target: Rap guanine nucleotide exchange factor 3 (Homo sapiens) (UniProt O95398); assay: Counterscreen qHTS for agonist of cAMP-regulated guanine nucleotide exchange factor 3 (EPAC1) (AID 1645889); also: % of control where 0% means no effect; nearly all actives have a fitted effect of over 40% in size
Procedure, shortened: as §1

Sequence of Rap guanine nucleotide exchange factor 4 (Homo sapiens) (Q8WZA2 whole entry, looked up): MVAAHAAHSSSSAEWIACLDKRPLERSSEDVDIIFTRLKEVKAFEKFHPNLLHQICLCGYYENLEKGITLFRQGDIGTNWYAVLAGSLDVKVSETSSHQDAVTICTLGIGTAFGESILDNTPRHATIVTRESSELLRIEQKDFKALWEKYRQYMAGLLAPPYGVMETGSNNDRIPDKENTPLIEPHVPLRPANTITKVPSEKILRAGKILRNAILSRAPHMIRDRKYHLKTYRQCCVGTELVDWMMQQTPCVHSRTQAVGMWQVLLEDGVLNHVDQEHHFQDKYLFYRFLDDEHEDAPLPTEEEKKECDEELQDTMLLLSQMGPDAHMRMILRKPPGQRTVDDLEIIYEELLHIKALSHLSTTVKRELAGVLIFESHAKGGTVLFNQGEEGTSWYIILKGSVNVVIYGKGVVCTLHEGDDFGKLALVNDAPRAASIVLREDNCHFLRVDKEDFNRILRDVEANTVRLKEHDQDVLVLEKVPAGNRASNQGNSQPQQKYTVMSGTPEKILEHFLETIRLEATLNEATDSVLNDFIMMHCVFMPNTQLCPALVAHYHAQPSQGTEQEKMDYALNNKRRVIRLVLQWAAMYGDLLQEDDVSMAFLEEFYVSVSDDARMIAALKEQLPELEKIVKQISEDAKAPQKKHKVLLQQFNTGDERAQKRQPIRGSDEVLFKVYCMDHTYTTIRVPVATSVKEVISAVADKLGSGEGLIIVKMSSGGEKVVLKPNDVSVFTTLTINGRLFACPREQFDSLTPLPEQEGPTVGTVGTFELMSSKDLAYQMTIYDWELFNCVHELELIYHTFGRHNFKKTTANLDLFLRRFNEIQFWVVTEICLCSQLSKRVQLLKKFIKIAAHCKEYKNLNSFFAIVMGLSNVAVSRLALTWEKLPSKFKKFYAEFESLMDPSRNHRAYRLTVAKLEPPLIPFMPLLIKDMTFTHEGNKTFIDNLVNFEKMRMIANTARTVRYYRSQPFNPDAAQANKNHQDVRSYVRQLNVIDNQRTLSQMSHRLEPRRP
Sequence of Rap guanine nucleotide exchange factor 3 (Homo sapiens) (O95398 whole entry, looked up): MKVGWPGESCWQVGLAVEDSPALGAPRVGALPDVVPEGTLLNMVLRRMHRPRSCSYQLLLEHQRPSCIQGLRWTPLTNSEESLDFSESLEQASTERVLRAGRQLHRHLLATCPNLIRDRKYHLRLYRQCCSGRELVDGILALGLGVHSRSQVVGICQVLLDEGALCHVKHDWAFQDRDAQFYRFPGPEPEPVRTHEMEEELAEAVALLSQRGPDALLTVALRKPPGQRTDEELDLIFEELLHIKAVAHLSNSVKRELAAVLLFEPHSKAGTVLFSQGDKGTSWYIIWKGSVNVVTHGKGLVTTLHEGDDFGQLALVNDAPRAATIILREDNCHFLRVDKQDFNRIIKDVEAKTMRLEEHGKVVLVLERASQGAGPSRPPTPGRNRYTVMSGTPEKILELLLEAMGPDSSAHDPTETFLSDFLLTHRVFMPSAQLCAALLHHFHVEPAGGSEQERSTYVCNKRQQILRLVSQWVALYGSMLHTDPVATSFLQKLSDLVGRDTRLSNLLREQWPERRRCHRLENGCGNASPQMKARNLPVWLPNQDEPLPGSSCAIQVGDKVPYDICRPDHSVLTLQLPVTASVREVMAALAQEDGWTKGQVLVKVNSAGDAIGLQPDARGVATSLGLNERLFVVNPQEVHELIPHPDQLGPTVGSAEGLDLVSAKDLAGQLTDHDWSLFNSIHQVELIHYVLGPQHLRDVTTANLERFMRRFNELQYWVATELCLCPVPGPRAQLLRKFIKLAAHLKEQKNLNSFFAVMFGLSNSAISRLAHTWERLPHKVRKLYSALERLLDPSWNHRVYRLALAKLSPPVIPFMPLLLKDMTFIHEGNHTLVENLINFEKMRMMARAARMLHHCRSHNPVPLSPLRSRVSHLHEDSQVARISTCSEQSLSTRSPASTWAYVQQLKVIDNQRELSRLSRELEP

Cc1ccc(S(=O)(=O)/N=C2\C=C(NS(=O)(=O)c3ccccc3)C(=O)c3ccccc32)c(C)c1
inactive: Potency [1] | activation [2] 5.26% [at 17.1 µM, percent relative to cAMP agonist control] | activity change, negative = inhibition [3] -5.99% [at 30.8 µM]

Clc1cccc(-c2nc3ccc(Cl)cn3c2Cc2ccsc2)c1
inactive: Potency [1] | Potency [2] | Potency [3]

O=C(O)C1Nc2c(Cl)cc(Cl)c(Cl)c2C2C=CCC12 (stereo not given)
inactive: Potency [1] | Potency [2] | Potency [3] | Potency [4]
